F508del corr: F508del CFTR correction, initial screen, CFBE line, single point; CFBE cells, YFP halide quenching; stimulated with forskolin plus potentiator P3; % fluorescence drop versus neutral controls; activity (quench increase), % at 7.58 µM; 0.36% of 350,000 active; AID 720511, 2013;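 active means mean added fluorescence quench of at least 8% versus neutral control, with both replicates also reaching 8%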;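 further: cells transiently co-express mutant CFTR-F508del with the halide-sensitive YFP; corrector assay measuring rescue of mutant channel to the surface after 24 h compound exposure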
GSIS activator: GLuc luminescence reporter in INS-1E cells, primary screen for activators of glucose-dependent secretion of insulin; INS-1E GLuc reporter insulin secretion, 2-3 h; activation, % at 16.6 µM; 0.61% of 370,000 active; AID 743287, 2014;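 active means lowest replicate activation of at least 40%, so every replicate reaches that level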;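 further: 0% = median of neutral control wells and 100% = median of IBMX positive control wells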
MITF TRPM1 HTS: activators of MITF-driven TRPM1 promoter reporter, primary screen, cell-based, SK-MEL-5, luciferase, single point; 0.75% of 300,000 active; activation, % at 12.5 µM; SK-MEL-5 TRPM1-promoter luciferase, 24 h; % of positive control, neutral wells = 0;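 active means mean activation of at least 80% with every replicate also reaching 80%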;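 further: 0% = neutral control wells and 100% = parthenolide positive control wells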
Wnt bcat act: Wnt/beta-catenin pathway activators, primary screen, cell-based, plate reader, single point | Wnt/beta-catenin reporter cell assay, activator | activation, % at 9.35 µM | 1.2% of 300,000 active | AID 743398, 2014; in the data active means activation above about 30%, passing the limit was not always enough;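 further: 0% = neutral control wells and 100% = positive control wells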
HIV Env fusion: inhibitors of HIV-1 Env-driven cell-cell fusion, primary screen, HeLa-JRFL effector, CEM21 target cells, luciferase; 1.1% of 360,000 active; AID 651610, 2012; inhibition, % at 12.3 µM;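 active means mean replicate inhibition score of at least 50 and every replicate individually at or above 50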;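 further: 0% = plate neutral controls and 100% = maraviroc near 300 nM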
An asterisk follows results filed as active; . = no result given; ! = not confirmed by another sample; [ ] = another dose, or the depositor's remark. Sampled rows, rich in hits. Any-hit rate of the full collection: about 2.7%.

SMILES	F508del corr	GSIS activator	MITF TRPM1 HTS	Wnt bcat act	HIV Env fusion
COC(=O)[C@@H](C)NC(=O)c1ccc2oc(CCc3ccccc3)nc2c1	0	0	.	38*	-38
Cc1ccc(NC(=O)CSC2=NN3CCCC(=O)N=C3S2)c(C)c1	9.7*	13	-6	1	-2
Cc1ccccc1-c1cnc2c(c1)C(=O)N([C@@H](C)CO)C[C@H](C)[C@@H](CN(C)C(=O)c1ccncc1)O2	-1	5	.	.	-1[16.7 µM]
CC1CCc2nc3sc4c(c3c(N)c2C1)CCCC4 (stereo not drawn)	.	-1	58	45*	9
O=C(O)c1ccc(-c2noc(-c3ccccc3F)n2)cc1	-1	13	5	16	-171
CC(C)Nc1nc(NC(N)=S)nc(NC(C)(C)C)n1	-1	44*	4	0	-15
O=C(CN1CCOCC1)NCC[C@H]1CC[C@H](NC(=O)Nc2ccccc2)[C@H](CO)O1	-1	1	.	.	-10[16.7 µM]
COc1ccc([C@@H]2CC(=O)c3c(O)cc(O)cc3O2)cc1O	-1	.	47	40*	-53
CCOC(=O)c1c(C)[nH]c(C)c1C(=O)COC(=O)[C@@H](NC(=O)c1ccccc1OCC)C(C)C	.	-25	-12	-6	102*
CC(=O)N[C@H]1CC[C@@H](CCNC(=O)C2CCC2)O[C@H]1CO	0	-10	.	.	-2[16.7 µM]
Cc1nc(SCC(=O)Nc2nc3ccccc3s2)c(C#N)c(C)c1C	6	5	-95	-30	63*
Cc1nc(NCc2cccnc2)c2c3c(sc2n1)CCCC3	12*	-8	1	-1	12
FC(F)(F)c1ccc(N2CCN(c3cc(-c4ccccc4)nc4ncnn34)CC2)nc1	.	.	-5	.	77*
COc1ccc(-c2noc(CN(C)C3CCOCC3)n2)cc1	4	-9	16	0	10
N=c1cc(C2(O)CCCCC2)n2c(nc3ccccc32)s1	.	.	.	45*	-271
Cc1cccc(OCC(=O)Nc2ccc(NC(=O)c3ccco3)cc2)c1	-1	75*	15	2	-6
C[C@H](CO)N1C[C@H](C)[C@@H](CN(C)Cc2ccc(C(F)(F)F)cc2)OCCCC[C@H](C)Oc2ccc(NC(=O)NC3CCCCC3)cc2C1=O	-1	-9	.	.	-5[16.7 µM]
CC(C)OC(=O)c1ccc2nc3ccccc3nc2c1	-2	16	6	43*	-94
CCN(CCO)Cc1csc2cc(C)ccc12	3	47*	-5	-2	11
C[C@@H]1CN([C@H](C)CO)S(=O)(=O)c2ccc(C#C[C@@H](C)O)cc2O[C@@H]1CN(C)C(=O)c1ccccc1	2	29	.	.	5[16.7 µM]
O=C(O)CCSc1nnc(-c2ccc3c(c2)OCO3)o1	.	.	-37	.	69*
C[C@@H]1CCCCO[C@@H](CN(C)Cc2ccc(C(F)(F)F)cc2)[C@H](C)CN([C@@H](C)CO)C(=O)c2cc(NC(=O)Nc3ccc4c(c3)OCO4)ccc2O1	-3	16	.	.	55*[16.7 µM]
COc1cccc(C2CC(c3ccc(C)cc3)Nc3nc(N)nn32)c1 (stereo not drawn)	1	-19	3	0	9
O=S(=O)(Cc1ccccc1)N1CCCCN2[C@H](C1)[C@@H](c1ccc(C#Cc3ccccc3)cc1)[C@@H]2CO	8.0*	16	.	.	.
COc1ccc(N/N=C(/Oc2ccc([N+](=O)[O-])cc2)C(C)=O)cc1	.	-12	-7	1	-21
SMILES	F508del corr	GSIS activator	MITF TRPM1 HTS	Wnt bcat act	HIV Env fusion
Cc1cc(NC(=O)c2ccc(NC(=O)c3cccs3)cc2)no1	.	2	11	-3	29
C[C@@H]1CN([C@@H](C)CO)C(=O)c2cc(-c3ccncc3)cnc2O[C@@H]1CN(C)C(=O)Cc1cccnc1	3	12	.	.	-8[16.7 µM]
O=C([C@H]1[C@H](CO)[C@H]2Cn3c(ccc(C4=CCCC4)c3=O)[C@H]2N1Cc1nccs1)N1CCOCC1	.	18	.	.	13[16.7 µM]
COc1ccc(-c2nc(-c3cccnc3)no2)cc1	-1	4	.	53*	-60
O=C(C[C@@H]1CC[C@H]2[C@@H](COC[C@@H](O)CN2Cc2ccc(Oc3ccccc3)cc2)O1)N1CCN(c2ccccc2)CC1	6	-13	.	.	59*[16.7 µM]
O=C(C1CCCC1)N1CC[C@@H]2[C@@H](CO)Nc3ccc(Br)cc3[C@@H]21	3	7	.	.	.
O=C(CNc1cccc2ccccc12)N/N=C/c1ccc(OC(=O)/C=C/c2ccco2)cc1	-8	11	-13	19	8
N/C(=N\OC(=O)COc1ccc(Br)cc1Cl)c1ccncc1	2	4	130*	67*	-48
CO[C@H]1CN(C)C(=O)c2ccc(NC(=O)Nc3cccc(F)c3)cc2OC[C@@H](C)NC[C@H]1C	3	3	.	.	0[16.7 µM]
C[C@H]1CN([C@@H](C)CO)C(=O)c2cccc(NC(=O)Nc3ccccc3)c2O[C@@H]1CN(C)Cc1ccc(Cl)c(Cl)c1	1	-14	.	.	62*[16.7 µM]
COCC#Cc1ccc([C@@H]2[C@@H](CO)N3C(=O)CN(C(=O)Nc4cc(F)ccc4F)C[C@H]23)cc1	.	0	.	.	.
O=C(NCC[C@@H]1CC[C@@H](NS(=O)(=O)c2cccc(F)c2)[C@H](CO)O1)C1CCCC1	0	-1	.	.	-24[16.7 µM]
COc1ccccc1C(=O)Nc1ccc2c(c1)nc(CCNC(=O)c1ccco1)n2C	10*	0	9	6	-243
Cc1ccc(-n2[nH]c(C)c(/C=N/c3ccccn3)c2=O)cc1	.	1	4	.	-15
CC(=O)c1c(C)nn(C(=O)c2cccs2)c1C	0	7	5	-3	19
CCC(C)Sc1cc(-c2nc3ccccn3c2NC2CCCCC2)ccc1OC (stereo not drawn)	0	-18	5	-22	59*!
C[C@@H]1CCCCO[C@@H](CN(C)S(C)(=O)=O)[C@H](C)CN([C@H](C)CO)C(=O)c2cc(NS(=O)(=O)c3ccccc3)ccc2O1	1	2	.	.	11[16.7 µM]
CC1(C)Cc2cccc(Oc3cc(NN4CCCCC4)c([N+](=O)[O-])cc3[N+](=O)[O-])c2O1	-2	17	-7	-5	72*
CCc1cnc(N2[C@H](C#N)[C@@H](c3ccc(C#Cc4ccccc4F)cc3)[C@@H]2CO)s1	0	-6	.	.	7[16.7 µM]
O=C1C(C=NCCCN2CCOCC2)=C(O)c2ccccc21	.	.	2	.	.
CNC[C@@H]1Oc2ccc(NS(=O)(=O)c3ccc(Cl)cc3)cc2CC(=O)N([C@@H](C)CO)C[C@@H]1C	-2	-3	.	.	.
CC(C)(C)c1nc2ccccc2c2nnc(SCC(=O)Nc3nc4ccccc4s3)n12	.	23	2	.	.

Bioassay records deposited in PubChem by Broad Institute.
